Compound activity from PubChem BioAssay.
SARS PLP yeast – SARS-CoV PLP inhibition in yeast. AID 485353. Potency, µM (highest dose often 32.9 µM), actives largely listed as activators. S. cerevisiae expressing SARS-CoV PLpro, growth rescue. hit rate 0.19% among 330,000; calls by dose curve; also: nearly all actives have a fitted effect of over 55% in size
Pf growth 48h – P. falciparum growth inhibition at 48 hours (one generation). P. falciparum luciferase growth in erythrocytes, 48 h. Potency, µM (highest dose often 28.7 µM), hits mostly inhibitors. hit rate 5.9% among 310,000. AID 504832
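A one-generation exposure of luciferase-tagged malaria parasites in RPMI 1640/Albumax erythrocyte culture, 37 C and 5% CO2. Inhibition is inferred from decreased luminescence after adding detection reagent.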
NS1 function inh – inhibitors of influenza NS1 protein function. Potency, µM (series often up to 46.1 µM). hit rate 0.4% among 270,000; calls by dose curve; also: actives are rising curves; nearly all actives have a fitted effect of over 50% in size
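OD600 was taken as the measure of yeast growth restored by compound in an NS1-expressing S. cerevisiae strain. Cells had been washed out of glucose medium and diluted 1:100 into galactose -URA medium, pH 6.0.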
Pf growth 96h – P. falciparum growth inhibition at 96 hours | hit rate 6.9% among 320,000 | AID 504834 | Potency, µM (doses to about 28.7 µM), hits mostly inhibitors | P. falciparum luciferase reporter growth, 96 h
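P. falciparum expressing integrated firefly luciferase, in erythrocytes at 2% hematocrit, 0.05% parasitemia, incubated with compounds 96 h at 37 C, 5% CO2. Growth inhibition read as loss of luminescence; two-generation exposure targets delayed-death apicoplast inhibitors.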
A number is an active result. Only some compounds are listed: those with a hit (about 10% of all), similar ones and a draw of the others. Unless noted, calls follow the shape of the dose curve; as a rule, active = well fitted inhibition curve with a large enough effect; inconclusive = small, poorly fitted or top-dose-only effect, or another doubt; inactive = no such curve, though single readings can be large or run the other way.

`O=C(N/N=C/c1ccc(Cl)c([N+](=O)[O-])c1)c1ccc2nc[nH]c2c1` gave SARS PLP yeast inactive, Pf growth 48h 3.29µM, NS1 function inh inactive and Pf growth 96h inconclusive.
`COc1ccccc1NC(=O)N1CCCC(C(=O)Nc2cccc(C)c2C)C1` (stereo unspecified) gave SARS PLP yeast inactive, Pf growth 48h inactive, NS1 function inh inactive and Pf growth 96h 8.3µM.
For OCCC1CN(Cc2ccc3nsnc3c2)CCN1CCc1ccccc1 (stereo unspecified) the results were SARS PLP yeast inactive, Pf growth 48h inactive, NS1 function inh inactive and Pf growth 96h 12µM.
For CNC(=S)N(Cc1ccco1)Cc1cc2cc(OC)c(OC)cc2[nH]c1=O the results were SARS PLP yeast inactive, Pf growth 48h inconclusive, NS1 function inh inactive and Pf growth 96h inactive.
For CC(C)(C)c1ccc(CN(Cc2ccccc2)C(c2ccccn2)c2nnnn2C(C)(C)C)cc1 (stereo unspecified) the results were SARS PLP yeast inactive, Pf growth 48h 1.65µM and NS1 function inh inactive.
`COc1ccc(OC)c(Nc2ccc(Nc3cc(OC)ccc3OC)nn2)c1` gave SARS PLP yeast inactive, Pf growth 48h inconclusive, NS1 function inh inactive and Pf growth 96h 9.3µM.
For CN(C)Cc1cc(C(C)(C)C)ccc1-c1ccc(C(C)(C)C)cc1CN(C)C the results were NS1 function inh inactive.
`CN1CCN(CC#Cc2ccccc2)CC1CCO` (stereo unspecified) gave SARS PLP yeast inactive, Pf growth 48h inactive, NS1 function inh inactive and Pf growth 96h 4.1µM.
For CN1C(=O)C(CCC(=O)O)NC1=S (stereo unspecified) the results were SARS PLP yeast inactive, Pf growth 48h inactive, NS1 function inh inactive and Pf growth 96h inactive.
COc1cc(OC)nc(/N=C/NO)n1 was read as SARS PLP yeast inactive, Pf growth 48h inactive, NS1 function inh inactive and Pf growth 96h inactive.
Screening CCC(C(=O)Nc1ccsc1C(=O)OC)c1ccccc1 (stereo unspecified) returned SARS PLP yeast inactive, Pf growth 48h inactive, NS1 function inh inactive and Pf growth 96h inactive.
Screening Cc1ccc(S(=O)(=O)Nc2cc(C(F)(F)F)ccc2N2CCOCC2)cc1 returned SARS PLP yeast inactive, Pf growth 48h inconclusive, NS1 function inh inactive and Pf growth 96h 13µM.
`CCN(CC)S(=O)(=O)c1cccc(C(=O)NC(Cc2c[nH]c3ccccc23)c2nnc3n2CCCCC3)c1` (stereo unspecified) gave SARS PLP yeast inactive, Pf growth 48h inconclusive, NS1 function inh inactive and Pf growth 96h 10µM.
CCOC(=O)c1c(NC(=O)CSc2nnnn2C)sc(C)c1-c1ccc(C)cc1 was read as SARS PLP yeast inactive, Pf growth 48h 8.3µM, NS1 function inh inactive and Pf growth 96h 2.3µM.
For Fc1ccc(COc2ccc3ccccc3c2CNc2nn[nH]n2)cc1 the results were SARS PLP yeast inactive, Pf growth 48h inconclusive, NS1 function inh inactive and Pf growth 96h inactive.
`CCN1C(=O)c2ccccc2S(=O)c2ccc(C(=O)NCc3ccc(OC)cc3)cc21` (stereo unspecified) gave SARS PLP yeast inactive, Pf growth 48h inconclusive, NS1 function inh inactive and Pf growth 96h inactive.
Cc1ccc(N2C(=O)C(Cl)=C(N3CCOCC3)C2=O)c(C)c1 was read as SARS PLP yeast inactive, Pf growth 48h inactive, NS1 function inh inactive and Pf growth 96h inactive.
Screening CCOc1ccc(C(=O)NCC(=O)NNC(=O)c2ccco2)cc1OCC returned SARS PLP yeast inactive.
`CC(C)C(=O)NC(c1ccccc1Cl)c1c(O)ccc2ccccc12` (stereo unspecified) gave SARS PLP yeast inactive, Pf growth 48h 9.3µM, NS1 function inh inactive and Pf growth 96h 4.7µM.
`Cc1ccc(C(=O)NC2CCCc3ccccc32)cc1[N+](=O)[O-]` (stereo unspecified) gave SARS PLP yeast inactive, Pf growth 48h inconclusive, NS1 function inh inactive and Pf growth 96h inconclusive.
Screening COc1cccc(C(=O)NC(=S)Nc2ccccc2N2CCCCC2)c1 returned SARS PLP yeast inconclusive, Pf growth 48h 7.4µM, NS1 function inh inconclusive and Pf growth 96h inconclusive.
For COc1cccc(C(=O)Nc2ccc(NC(=O)C3CC=CCC3C(=O)O)cc2)c1 (stereo unspecified) the results were SARS PLP yeast inactive, Pf growth 48h inactive, NS1 function inh inactive and Pf growth 96h 12µM.
For CN(C)C[C@@H](O)c1ccc(Cl)c2ccccc12 the results were NS1 function inh inactive.
Cc1ccc(-n2ncc3c2CC(C)(C)CC3NC(=O)CCCN2CCCC2=O)cc1 (stereo unspecified) was read as SARS PLP yeast inactive, Pf growth 48h inactive, NS1 function inh inactive and Pf growth 96h inconclusive.
O=S(=O)(NCCc1ccccc1F)c1cccc(S(=O)(=O)N2CCOCC2)c1 was read as SARS PLP yeast inactive, Pf growth 48h inactive, NS1 function inh inactive and Pf growth 96h 6.57µM.
For O=C(c1cccs1)N1CCN(c2nc3c(F)cc(F)cc3s2)CC1 the results were SARS PLP yeast inactive, Pf growth 48h inactive and Pf growth 96h inconclusive.
Screening COc1cccc(C2CC(c3ccc(Br)cc3)=NN2C(=O)c2ccncc2)c1OC (stereo unspecified) returned SARS PLP yeast inactive, Pf growth 48h 12µM and Pf growth 96h inconclusive.
`CCc1ccc2oc(C(=O)NC3CCS(=O)(=O)C3)cc(=O)c2c1` (stereo unspecified) gave Pf growth 48h inactive, NS1 function inh inactive and Pf growth 96h inactive.
COc1ccc(OC)c(-n2c(SCC(N)=O)nnc2-c2c[nH]c3ccccc23)c1 was read as SARS PLP yeast inactive, NS1 function inh inactive and Pf growth 96h 5.2µM.
For COc1ccc(OC)c(NC(=O)Cc2ccc(NC3=NC4CS(=O)(=O)CC4S3)cc2)c1 (stereo unspecified) the results were SARS PLP yeast inactive, Pf growth 48h inactive, NS1 function inh inactive and Pf growth 96h 11.7µM.
Screening Cc1cc(SCC(=O)c2ccc(Br)cc2)cc(C)[o+]1 returned NS1 function inh inactive.
`CCC(=O)NN1CCc2cc3ccc(C)cc3nc21` gave SARS PLP yeast inactive, Pf growth 48h inactive, NS1 function inh inactive and Pf growth 96h inactive.
